# Assay outcomes: PubChem BioAssay, National Center for Advancing Translational Sciences (NCATS)
# This is a sample that favours compounds with a hit; in the whole collection about 3.8% have one here.
# KAT2A inh: inhibitors of human GCN5L2 histone acetyltransferase; GCN5L2 HAT assay, ThioGlo1 CoA-SH fluorescence; Potency, µM (top dose mostly 58.9 µM), for the others: at the top dose activity change, negative = inhibition, usual class: inhibitors; AID 504327; Q92830; 0.21% of 390,000 active
# Target sequence (Q92830 whole entry, looked up): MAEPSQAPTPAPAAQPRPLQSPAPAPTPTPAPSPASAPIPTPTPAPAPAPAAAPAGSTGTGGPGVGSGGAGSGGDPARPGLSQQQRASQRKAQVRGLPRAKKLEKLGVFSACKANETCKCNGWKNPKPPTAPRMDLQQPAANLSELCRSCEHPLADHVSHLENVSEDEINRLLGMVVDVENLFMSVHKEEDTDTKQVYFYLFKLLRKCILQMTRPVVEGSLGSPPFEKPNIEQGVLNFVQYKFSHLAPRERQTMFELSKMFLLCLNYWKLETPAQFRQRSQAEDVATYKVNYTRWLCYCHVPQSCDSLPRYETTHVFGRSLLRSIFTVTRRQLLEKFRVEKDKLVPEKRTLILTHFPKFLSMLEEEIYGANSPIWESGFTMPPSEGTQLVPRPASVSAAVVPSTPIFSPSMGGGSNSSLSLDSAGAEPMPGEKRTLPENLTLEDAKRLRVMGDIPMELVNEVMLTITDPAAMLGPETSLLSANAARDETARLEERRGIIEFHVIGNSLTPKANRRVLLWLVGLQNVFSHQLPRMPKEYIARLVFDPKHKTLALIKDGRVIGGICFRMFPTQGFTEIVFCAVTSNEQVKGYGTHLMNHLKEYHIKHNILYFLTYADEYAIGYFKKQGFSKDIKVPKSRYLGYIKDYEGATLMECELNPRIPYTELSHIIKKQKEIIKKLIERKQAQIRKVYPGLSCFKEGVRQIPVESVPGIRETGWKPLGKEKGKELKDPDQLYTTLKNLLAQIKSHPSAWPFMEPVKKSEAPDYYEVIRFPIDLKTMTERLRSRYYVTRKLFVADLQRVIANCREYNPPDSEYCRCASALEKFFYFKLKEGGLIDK
#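 Free CoA generated was detected with ThioGlo1 (50uM) fluorescence at Ex340nm/Em540nm, read immediately and after 20 min at room temperature. Enzyme, 20 nM in HEPES pH 7.5 buffer, saw compounds 15 min before adding 75uM H3(1-25) peptide and 70uM acetyl-CoA.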
# GLS inh: inhibitors of human glutaminase (GLS). O94925. GLS enzymatic activity, qHTS titration. Potency, µM (top dose mostly 45.5 µM), without a hit: at the top dose activity change, negative = inhibition, usual class: inhibitors. 0.21% of 410,000 active
#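 Two-point fluorescence kinetic (t0, 30 min RT) for hKGA; glutamate detected via glutamate oxidase–HRP–Amplex Red. Substrate: 1 mM L-glutamine solution; buffer 45 mM KH2PO4, pH 8.2.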
# rTrxR1 inhibitor: rat TrxR1 inhibition; O89049; recombinant rTrxR1, NADPH fluorescence consumption, selenite substrate; Potency, µM (highest dose often 114 µM), inactives show at the top dose activity change, negative = inhibition, most hits filed as inhibitors; 1% of 390,000 active; AID 588453; further: nearly all actives have a fitted effect of over 65% in size
#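 Rat TrxR1 (90 nM in the dispensed reagent) was pre-reduced with 400 uM NADPH for 5 min at room temperature, then incubated with compound for 15 min. After 400 uM selenite was added, NADPH fluorescence (Ex 340/Em 450 nm) was followed for 8 min.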
# VDR inh: vitamin D3 receptor (human) inhibition; P11473; 0.93% of 400,000 active; Potency, µM, for inactives: max response, negative = inhibition, actives largely listed as inhibitors; VDR-SRC2-3 peptide fluorescence polarization, 2 h
#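 Compounds are added to VDR with labelled SRC2-3 coactivator peptide and held 2 h at room temperature. Inhibition of the VDR–peptide interaction is then read as a change in fluorescence polarization.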
# TrxR1 substrate: substrates of rat thioredoxin reductase 1; purified TrxR1 substrate turnover, NADPH consumption readout; Potency, µM (highest dose often 114 µM), without a hit: at the highest dose activity change, negative = substrate turnover; 0.01% of 390,000 active; further: nearly all actives have a fitted effect of over 50% in size
#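 Rat TrxR1, dispensed at 90 nM, was prereduced with 400 uM NADPH (final) for 5 min at ~22 deg C, then incubated with compound 15 min before 400 uM selenite. A first-read NADPH fluorescence drop versus no-compound background flagged substrates.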
# Sfp inh: inhibitors of Bacillus subtilis Sfp phosphopantetheinyl transferase; Q9F4F7; Biochemical Sfp PPTase activity, qHTS; Potency, µM, without a hit: largest response in the series, negative = inhibition, most hits filed as inhibitors; 3.5% of 310,000 active; AID 1490;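 further: the enzyme is Sfp with the accession as filed and its product quenches rhodamine fluorescence; 0% = enzyme reaction without inhibitor and -100% = no enzyme wells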
#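 Compounds were incubated with enzyme (final 15 nM) for 15 min at room temperature before substrate addition started the reaction. Fluorescence at 525 nm excitation, 598 nm emission was recorded immediately and after 30 minutes.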
# Starred values were filed as active, the others as inactive; u = inconclusive; x = no result shown; ! = not active in a repeat; [ ] = remark or other dose. The call rests on the fitted dose curve; in most records, active means well fitted curve in the direction sought with a large enough effect; inconclusive means small, poorly fitted or top-dose-only effect, or another doubt; inactive means no such curve, though single readings can be large; an effect the other way counts as inactive or inconclusive. Unless noted, on the % scale 0 is the no-effect control and ±100 the full control effect; potency means the concentration at half of the fitted maximal effect.
SMILES,KAT2A inh,GLS inh,rTrxR1 inhibitor,VDR inh,TrxR1 substrate,Sfp inh
Cc1ccc(NC2=C(Cl)C(=O)c3ccccc3C2=O)cc1,-1%,-6%,3.5µM*,-8%,-6%,16%
Cc1ccc(-n2nnnc2SCc2nc3sc(C)c(C)c3c(=O)[nH]2)cc1,-3%,-6%,12%,-17%,1%,-4%
Cc1cc(O)c(N)c(C)c1Cl,-4%,-27%,9%[57.1 µM],1%,7%,56µM*
CN(C1CCCCC1)S(=O)(=O)c1ccc(SCC(=O)NC(C)(C)C)nc1,-7%,-6%,3%,11%,-3%,x
Brc1cccc(OCCn2ccnc2)c1,-7%,-2%,8%,-12%,1%,56µM*
Cc1cc(O)c(C(C)C)cc1N=Cc1cc([N+](=O)[O-])ccc1O,-14%,9%,-27%,u,-16%,14µM*
CCc1ccc2nc(N(CCCN(C)C)C(=O)c3ccc(C(=O)c4ccccc4)cc3)sc2c1,-7%,0%,26%,-15%,5%,56µM*
C1=C(c2ccccc2)Nc2nnnn2C1,-4%,18%,79µM*,-1%,110%,9%
CCOC(=O)c1c(NC(=O)COC(=O)c2cnccn2)sc(C(=O)NC)c1C,0%,-13%,-9%,-15%,-8%,x
CCCC(=O)Nc1ccc(NC(=O)c2ccccc2OC)cn1,2.2µM*,5%,-13%,7%,-1%,14%
COc1ccc(CN2CCC(N(CCc3ccccc3)Cc3ccccc3)CC2)c(OC)c1,-6%,-9%,16%[57.1 µM],-22%,-8%,40µM*
O=S(=O)(NNc1cccc(Cl)n1)c1ccc(Cl)cc1,u,-16%,-2%,4%,-11%,40µM*
c1ccc2c(c1)NCC1CCCN21 (stereo not drawn),2%,28%,79µM*,-3%,-9%,13%
Cc1ccc(C(C(=O)NC2CCCCC2)N(C(=O)c2csnn2)c2ccccc2F)o1 (stereo not drawn),-2%,4%,1%[57.1 µM],2%,3%[57.1 µM],2%
O=C(O)CCCCCN1C(=O)CCC1=O,-8%,5%,14%,-8%,1%,9%
CC[C@@H]1CCC[C@@H](O)[C@@H](C)C(=O)O[C@H](C)[C@@H](C)C/C=C(C)/C(OC)=C\C(=O)N(C)C([C@@H](C)CC)C(=O)N(C)[C@@H](C(C)C)C(=O)N(C)[C@@H](COC)C(=O)N2CCC[C@H]2C(=O)N(C)[C@@H](C(C)C)C(=O)N2CCC[C@H]2C(=O)O1 (stereo partly drawn),x,-23%,x,x,x,x
CCCCN(CC)CCCNC(=O)c1cc2cc3ccc(C)cc3nc2o1,-13%,14%,u,-2%,250%[57.1 µM],0%
Nn1cnnc1N/N=C/c1ccc(Cl)cc1Cl,-24%,17%,6%,24%,-1%,56µM*
COc1ccccc1-c1noc(-c2ccco2)n1,2%,2%,-15%,8%,5%,10%
COc1ccc(C(=O)N/N=C/c2c(C)nn(-c3ccccc3)c2OC)cc1,x,-9%,7%[57.1 µM],0%,6%[57.1 µM],x
COCCCNCCOCCOc1ccccc1-c1ccccc1,-2%,-9%,-14%,-6%,-7%,u
Cc1ccc(S(=O)(=O)N(CC(=O)Nc2ccc(Cl)c([N+](=O)[O-])c2)C2CCCCC2)cc1,-13%,7%,8%,-5%,-5%,12%
O=C(CCN1C(=O)C2C3C=CC(C3)C2C1=O)Nc1nccs1 (stereo not drawn),-2%,85%,17%[57.1 µM],-3%,-10%,26%
NC(=O)/C(=C\c1ccco1)NC(=O)c1ccco1,x,2%,x,x,x,x
COc1ccc(/C=C2\C(=O)ON=C2c2cccc([N+](=O)[O-])c2)cc1,-18%,x,x,x,x,56µM*
SMILES,KAT2A inh,GLS inh,rTrxR1 inhibitor,VDR inh,TrxR1 substrate,Sfp inh
CC/C(=N\Nc1nncc2ccccc12)c1ccc(F)cc1,-8%,1%,12%,0%,-3%,2%
COc1ccc(N2C(=O)CC(Sc3nnc(-c4ccccc4F)n3C)C2=O)cc1 (stereo not drawn),-7%,8%,32µM*,-18%,0%,1%
CCCn1c(SCC#N)nc2c(c1=O)C1(CCCC1)Cc1ccccc1-2,-10%,5%,15%[57.1 µM],-5%,-7%,-5%
Cc1cccc(NC(=O)CN2C(=O)N/C(=C/c3ccc(-c4cccc(C(=O)O)c4C)o3)C2=O)c1,-10%,5%,-8%,-8%,-6%,32µM*
COc1ccc(/C=C2\SC(=S)N(CC(=O)OCC(=O)Nc3cc(Cl)cc(Cl)c3)C2=O)cc1,-8%,2%,4%,-20%,-2%,20µM*
NCCCC(N)CC(=O)NC1CNC(=O)C(C2CC(O)N=C(N)N2)NC(=O)/C(=C/NC(N)=O)NC(=O)C(CO)NC(=O)C(CO)NC1=O (stereo not drawn),-8%,0%,x,2%,x,10%
C=CCN(C(=O)Nc1ccc(Cl)cc1)C1CC(=O)N(c2ccc(OC)cc2)C1=O (stereo not drawn),-2%,-1%,7%,-2%,1%,8%
N#Cc1c(NCCCO)nc(-c2ccco2)c2c1CCCC2,-9%,-1%,-80%,-16%,45%[57.1 µM],40µM*
COc1ccc(C=C(C(C)=O)C(C)=O)cc1OC,-5%,-25%,45µM*,7%,-17%,14%
CCCN=Cc1sc2ccc(OCC)cc2c1O,-8%,-21%,1%,-9%,10%[57.1 µM],50µM*
Oc1cc(O)c(CN2CCOCC2)cc1CN1CCOCC1,x,18%,11µM*,-10%,-4%,x
O=C(CSc1nc2ccc(Cl)cc2[nH]1)c1ccc2c(c1)OCO2,-20%,-26%,4%[57.1 µM],-9%,-1%[57.1 µM],79µM*
Cc1nn(C(=O)c2ccco2)c(C)c1Sc1ccc(Br)cc1,-12%,-6%,2%,-6%,-7%,12%
Cc1cccn2c(=O)c(C(=O)NCCCN3CCCCC3C)c(O)nc12 (stereo not drawn),2%,-2%,13%,24%,29%,2%
CCC(=O)Oc1c(Sc2ccc(Cl)cc2)c(C)nn1-c1ccccc1,-8%,-5%,41%,79µM*,-11%,x
N#Cc1ccsc1NC(=O)c1cccc([N+](=O)[O-])c1,-2%,-8%,18%[57.1 µM],-11%,-3%[57.1 µM],40µM*
O=C1/C(=C\c2cc(Br)cc(Br)c2O)SC(=S)N1Cc1ccccc1,-1%,21%,-47%,50µM*,-11%,63µM*
Brc1ccc(Br)c2cnccc12,x,6%,-6%[57.1 µM],-1%,5%[57.1 µM],x
Cc1ccc(N2C(=O)N(CC(=O)Nc3cccc(Cl)c3)C(=O)C2C)cc1 (stereo not drawn),-27%,5%,-10%,-12%,-6%,x
C/C=C/c1ccc(OCCCn2cncn2)c(OC)c1,-1%,13%,-4%,6%,-6%,u
